Data on ten compounds can be found in PubChem BioAssay (NCI).

SMILES strings stand for the structures. The panel holds about 79,000 compounds, 15% with a hit somewhere; the sample as a whole holds those more often. Unmarked numbers belong to inactive results. Activity calls are given as the source filed them. No stated cut-off is given here; in the data, active means growth inhibition above about 70%; inactive means the rest.

A short description of assay [1]: NCI Yeast Anticancer Drug Screen. Data for the rad50 strain (AID 155).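 Further: 0% = growth of vehicle-only cultures of the same strain.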 Conditions: S. cerevisiae rad50 strain growth inhibition, hits give high values. In a few lines:
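Compounds were tested on a yeast strain with an engineered DNA damage repair alteration; the reported value is growth inhibition normalised to vehicle treatment.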

Assay [2] can be described thus: NCI Yeast Anticancer Drug Screen. Data for the mec2-1 strain (AID 157). The note with it: S. cerevisiae mec2-1 strain, hits give high values. In a few lines:
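Yeast mec2-1 mutant treated with compound. Readout: growth inhibition vs vehicle controls.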

Assay [3] can be described thus: NCI Yeast Anticancer Drug Screen. Data for the sgs1 mgt1 strain (AID 161).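 Further: 0% = growth of cultures given vehicle only.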 The note with it: S. cerevisiae sgs1 mgt1 strain, hits give high values. The method in brief: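 Inhibition of yeast growth, normalised to vehicle-treated controls, is reported for a strain bearing genetic alterations in DNA damage repair.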
The nature of assay [4]: NCI Yeast Anticancer Drug Screen. Data for the cln2 rad14 strain (AID 165).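 Further: 0% = growth equal to vehicle treated cultures.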 The note with it: S. cerevisiae cln2 rad14 strain, hits give high values. The method in brief: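 cln2 rad14 yeast strain; compound exposure; growth inhibition read vs vehicle controls.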
A short description of assay [5]: NCI Yeast Anticancer Drug Screen. Data for the bub3 strain (AID 167). Conditions: S. cerevisiae bub3 mutant strain, hits give high values. In a few lines:
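Growth of a checkpoint-deficient yeast mutant is measured after compound exposure. Values represent inhibition relative to vehicle.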

A short description of assay [6]: NCI Yeast Anticancer Drug Screen. Data for the mlh1 rad18 strain (AID 175). The note with it: S. cerevisiae mlh1 rad18 strain growth inhibition, hits give high values. The method in brief: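 Yeast w/ defined DNA-repair lesions; compound exposure; growth vs vehicle controls → % inhibition.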
The mark [7] stands for this setting: at 5.0 µM (retest, dose inferred, filed as 0.5).
Where [8] appears, read: at 50.0 µM (retest, dose inferred, filed as 5.0).

Turning to `COc1ccc(-c2c(C#N)cc(OC)c(OC)c2OC)c(C=O)c1`, the growth inhibition in assay [1] (setting [7]) was 2%; in assay [1] (setting [8]), 24%; in assay [1] (at 50.0 µM) it was 43.4%; in assay [2] (setting [7]), -5%; in assay [2] (setting [8]) it was 29%; in assay [2] (at 50.0 µM), 31.8%. The growth inhibition in assay [3] (setting [7]) was -19%; in assay [3] (setting [8]), 62%; in assay [3] (at 50.0 µM) it was 40.9%; in assay [4] (setting [7]), 0%; in assay [4] (setting [8]) it was 11%; in assay [4] (at 50.0 µM) it was 80.2% (active). Moreover, the growth inhibition in assay [5] (setting [7]) is -3%; in assay [5] (setting [8]), 26%; in assay [5] (at 50.0 µM), 75% (active); in assay [6] (setting [7]), 11%; in assay [6] (setting [8]), 57%; in assay [6] (at 50.0 µM), 76.3% (active).

As to `COC(=O)C(C#N)C(c1ccccc1)c1c[nH]c2ccccc12` (stereo not given), the growth inhibition in assay [1] (setting [7]) is -3%; in assay [1] (setting [8]) it was 75% (active); in assay [1] (at 50.0 µM) it was 77.2% (active); in assay [2] (setting [7]) it was -4%; in assay [2] (setting [8]), 59%; in assay [2] (at 50.0 µM), 16.3%. Also, the growth inhibition is -5% in assay [3] (setting [7]); 63% in assay [3] (setting [8]); 55.7% in assay [3] (at 50.0 µM); -52% in assay [4] (setting [7]); 82% (active) in assay [4] (setting [8]); 24.1% in assay [4] (at 50.0 µM). In addition, the growth inhibition was -7% in assay [5] (setting [7]); 71% (active) in assay [5] (setting [8]); -4.8% in assay [5] (at 50.0 µM); -14% in assay [6] (setting [7]); 89% (active) in assay [6] (setting [8]); 71% (active) in assay [6] (at 50.0 µM).

As to `CCOC(=O)c1c[nH]cc1-c1cn(S(=O)(=O)c2ccccc2)cc1C`, the growth inhibition in assay [1] (setting [7]) is 38%; in assay [1] (setting [8]), 12%; in assay [1] (at 50.0 µM) it was 29.2%; in assay [2] (setting [7]), 34%; in assay [2] (setting [8]), 14%; in assay [2] (at 50.0 µM) it was 18.2%. Also, the growth inhibition in assay [3] (setting [7]) is 69%; in assay [3] (setting [8]), 21%; in assay [3] (at 50.0 µM), 49.6%; in assay [4] (setting [7]) it was 38%; in assay [4] (setting [8]), 15%; in assay [4] (at 50.0 µM), 43.5%. Also, the growth inhibition in assay [5] (setting [7]) is 89% (active); in assay [5] (setting [8]), 38%; in assay [5] (at 50.0 µM), 44%; in assay [6] (setting [7]) it was 82% (active); in assay [6] (setting [8]), 28%; in assay [6] (at 50.0 µM), 49%.

`COc1ccc(C(O)/C(=N\NC(N)=S)c2nc3ccc([N+](=O)[O-])cc3[nH]c2=O)cc1OC` (stereo not given): the growth inhibition in assay [1] (setting [7]) is 4%; in assay [1] (setting [8]), 97% (active); in assay [1] (at 50.0 µM), 66.1%; in assay [2] (setting [7]), 1%; in assay [2] (setting [8]) it was 99% (active); in assay [2] (at 50.0 µM), 28.2%. The growth inhibition in assay [3] (setting [7]) was 4%; in assay [3] (setting [8]), 97% (active); in assay [3] (at 50.0 µM), 20.6%; in assay [4] (setting [7]) it was 1%; in assay [4] (setting [8]), 98% (active); in assay [4] (at 50.0 µM), 6.55%. In addition, the growth inhibition in assay [5] (setting [7]) was 6%; in assay [5] (setting [8]) it was 98% (active); in assay [5] (at 50.0 µM) it was 22.7%; in assay [6] (setting [7]), 0%; in assay [6] (setting [8]) it was 97% (active); in assay [6] (at 50.0 µM), 52.8%.

For `C=C(C)/C([O-])=N/[N+](C)(C)CC(O)CCCCCCCCCCCC` (stereo not given), the growth inhibition in assay [1] (setting [7]) was 34%; in assay [1] (setting [8]), 98% (active); in assay [1] (at 50.0 µM) it was 91.7% (active); in assay [2] (setting [7]) it was 32%; in assay [2] (setting [8]) it was 99% (active); in assay [2] (at 50.0 µM) it was 91.5% (active). For the same compound, the growth inhibition in assay [3] (setting [7]) was 60%; in assay [3] (setting [8]), 99% (active); in assay [3] (at 50.0 µM) it was 92.2% (active); in assay [4] (setting [7]), 57%; in assay [4] (setting [8]), 99% (active); in assay [4] (at 50.0 µM), 90.3% (active). For the same compound, the growth inhibition in assay [5] (setting [7]) is 67%; in assay [5] (setting [8]), 99% (active); in assay [5] (at 50.0 µM), 91.5% (active); in assay [6] (setting [7]), 31%; in assay [6] (setting [8]), 98% (active); in assay [6] (at 50.0 µM) it was 90.2% (active).

On to `Nc1cc2c(cc1/C=C(\C(=O)O)c1ccccc1)OCO2`, for which the growth inhibition was -1% in assay [1] (setting [7]); -4% in assay [1] (setting [8]); 52.2% in assay [1] (at 50.0 µM); -11% in assay [2] (setting [7]); -8% in assay [2] (setting [8]); -8.75% in assay [2] (at 50.0 µM). Besides, the growth inhibition in assay [3] (setting [7]) was -5%; in assay [3] (setting [8]), -8%; in assay [3] (at 50.0 µM), 56%; in assay [4] (setting [7]), -4%; in assay [4] (setting [8]), 9%; in assay [4] (at 50.0 µM) it was -24.6%. For the same compound, the growth inhibition was -6% in assay [5] (setting [7]); 2% in assay [5] (setting [8]); -5.95% in assay [5] (at 50.0 µM); -3% in assay [6] (setting [7]); -2% in assay [6] (setting [8]); 15.2% in assay [6] (at 50.0 µM).

For the compound `CC(C)(C)c1ccc(-c2nc3ccccc3c(=O)o2)cc1`, the growth inhibition is -3% in assay [1] (setting [7]); 20% in assay [1] (setting [8]); 55.7% in assay [1] (at 50.0 µM); -1% in assay [2] (setting [7]); 41% in assay [2] (setting [8]); 53.1% in assay [2] (at 50.0 µM). Further, the growth inhibition in assay [3] (setting [7]) was 14%; in assay [3] (setting [8]), 74% (active); in assay [3] (at 50.0 µM), 87.2% (active); in assay [4] (setting [7]) it was -2%; in assay [4] (setting [8]), 40%; in assay [4] (at 50.0 µM), 61%. The growth inhibition was -1% in assay [5] (setting [7]); 86% (active) in assay [5] (setting [8]); 89.8% (active) in assay [5] (at 50.0 µM); -3% in assay [6] (setting [7]); 55% in assay [6] (setting [8]); 85% (active) in assay [6] (at 50.0 µM).

In the case of `Cc1ccc(C2(C)CC/C(=N/O)c3cc(C)c(C)cc32)cc1C` (stereo not given), the growth inhibition in assay [1] (setting [7]) is 72% (active); in assay [1] (setting [8]) it was 89% (active); in assay [1] (at 50.0 µM), 90.5% (active); in assay [2] (setting [7]), 61%; in assay [2] (setting [8]), 88% (active); in assay [2] (at 50.0 µM) it was 90.8% (active). In addition, the growth inhibition in assay [3] (setting [7]) was 66%; in assay [3] (setting [8]) it was 90% (active); in assay [3] (at 50.0 µM) it was 88.7% (active); in assay [4] (setting [7]) it was 63%; in assay [4] (setting [8]), 91% (active); in assay [4] (at 50.0 µM), 91.2% (active). Also, the growth inhibition in assay [5] (setting [7]) is 80% (active); in assay [5] (setting [8]), 92% (active); in assay [5] (at 50.0 µM) it was 87.9% (active); in assay [6] (setting [7]) it was 83% (active); in assay [6] (setting [8]), 92% (active); in assay [6] (at 50.0 µM), 90.5% (active).

As for `CN(C)C(=S)/N=c1\ssc(=S)n1Cc1ccco1`, the growth inhibition in assay [1] (setting [7]) is 22%; in assay [1] (setting [8]), -7%; in assay [1] (at 50.0 µM), 1.55%; in assay [2] (setting [7]), 0%; in assay [2] (setting [8]) it was -8%; in assay [2] (at 50.0 µM), -3.4%. Also, the growth inhibition in assay [3] (setting [7]) was -15%; in assay [3] (setting [8]), -9%; in assay [3] (at 50.0 µM) it was -15.8%; in assay [4] (setting [7]), -7%; in assay [4] (setting [8]) it was -11%; in assay [4] (at 50.0 µM) it was 0.45%. In addition, the growth inhibition was 2% in assay [5] (setting [7]); -5% in assay [5] (setting [8]); 47.3% in assay [5] (at 50.0 µM); -2% in assay [6] (setting [7]); -9% in assay [6] (setting [8]); -4.25% in assay [6] (at 50.0 µM).

Take `Cc1c2ccccc2c(CO)c2cc(F)c3ccccc3c12`: the growth inhibition in assay [1] (setting [7]) is 71% (active); in assay [1] (setting [8]) it was 98% (active); in assay [1] (at 50.0 µM), 71.5% (active); in assay [2] (setting [7]), 95% (active); in assay [2] (setting [8]) it was 99% (active); in assay [2] (at 50.0 µM), 34%. Moreover, the growth inhibition was 97% (active) in assay [3] (setting [7]); 99% (active) in assay [3] (setting [8]); 84.2% (active) in assay [3] (at 50.0 µM); 87% (active) in assay [4] (setting [7]); 98% (active) in assay [4] (setting [8]); 31.9% in assay [4] (at 50.0 µM). The growth inhibition is 91% (active) in assay [5] (setting [7]); 98% (active) in assay [5] (setting [8]); 85% (active) in assay [5] (at 50.0 µM); 95% (active) in assay [6] (setting [7]); 98% (active) in assay [6] (setting [8]); 92.7% (active) in assay [6] (at 50.0 µM).
